Test results from article PMC5540273 (PLoS ONE, 2017).

Test system: FLT1
Settings: concentration: 1 μM, replicates: in singlicate; n = 1
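Further: KINOMEscan kinase panel screen.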

Compound	%Inh [%]
N#Cc1c(N2CCOCC2)sc(-c2ccn[nH]2)c1-c1ccc(Cl)cc1	0
c1ccc(-c2cc(-c3c[nH]nc3-c3ccccn3)ccn2)cc1 [GW576604]	46
O=C(NCCCN1CCOCC1)c1cccc(Nc2nccc(Nc3ccc(Oc4ccccc4)cc3)n2)c1 [GW663929]	30
CCCCCc1nc2c(N)ncnc2n1CCCCC [SKF-97255]	0
Cc1c(Cn2c(C)nn3c(=O)cc(N4CCOC(C)C4)nc23)cccc1C(F)(F)F (centres unmarked) [GSK2344444]	25
O=C(NCCNc1ccnc(Nc2ccc(F)cc2)n1)c1cc2ccccc2s1 [GSK1379874]	19
CC(C)Oc1ccc2c(-c3ccnc(Nc4ccc(N5CCN(C)CC5)cc4)n3)cnn2n1 [GW696155]	59
COc1cc2c(cc1OCCN1CCN(C)CC1)ncc1c3ccc(C#N)cc3[nH]c21	14
CC(=O)Nc1ccc(COc2ccc(Nc3ccnc4cc(-c5ccccn5)ccc34)cc2)cc1.Cl [GW440148]	99.2
CC(C)(C)n1cnc2c(N)ncnc21 [SKF-97359]	7
CN(C1=C(c2ccccc2)C(=O)NC1=O)c1ccccc1 [SB-334860]	0
Cl.Nc1ncnc2occ(-c3ccc(NC(=O)Nc4cc(C(F)(F)F)ccc4F)cc3)c12 [SB-707548]	99.5
NS(=O)(=O)c1cccc(-c2ccc3nccc(-c4cccc(S(N)(=O)=O)c4)c3c2)c1 [GW867253]	0
NS(=O)(=O)c1cccc(-c2ccc3ncc(N4CCOCC4)nc3c2)c1 [GSK1535721]	13
COc1ccc(CNC(=O)NC2CCN(c3ccnc(Nc4ccc(OC)cc4)n3)C2)cc1 (centres unmarked) [GSK1379727]	5
Cc1nnc(-c2ccc(C)c(-c3ccc(C(=O)Nc4ccc(NS(C)(=O)=O)cc4)cc3)c2)o1 [GW702865]	25

Compound	%Inh [%]
Cc1nnc(-c2ccc3occ(-c4ccc(C(C)O)cc4)c3c2)o1 (centres unmarked)	16
[2H]C([2H])(c1cccc(C(F)(F)F)c1C)n1ccn2c(=O)nc(N3CCOCC3)cc12 [GSK2336394]	22
NCC(NC(=O)c1cc(-c2cn[nH]c2)c(-c2ccnc3[nH]ccc23)s1)c1ccccc1.O=C(O)C(F)(F)F.O=C(O)C(F)(F)F (centres unmarked) [GSK1325775]	0
O=C(NCCNc1ccnc(Nc2ccc(F)cc2)n1)Nc1ccccc1F [GSK1379880]	4
COc1ccc(S(=O)(=O)NC2CCN(c3cc(C)nc(Nc4cccc(C#N)c4)n3)CC2)cc1.O=C(O)C(F)(F)F [GSK1653539]	12
O=C1NC(=O)C(N2CCc3ccccc32)=C1c1cccc(Cl)c1 [SB-408010]	11
O=c1cc(N2CCOCC2)nc2n(Cc3cccc(Cl)c3Cl)c(C3CC3)nn12 [GSK2358994]	6
O=c1cc(N2CCOCC2)nc2n(Cc3cccc(F)c3)ccn12 [GSK2297430]	42
CSc1ccc(-c2cc3ncnc(SCC(=O)O)c3s2)cc1	2
O=C(c1ccc(-c2cc(-c3c[nH]nc3-c3ccccn3)ccn2)cc1)N1CCOCC1 [GW812171]	0
COc1ccc(Nc2nccc(N3CCC(NC(=O)Nc4cc(C)ccc4C)C3)n2)cc1 (centres unmarked) [GSK1379741]	16
Fc1ccc(-c2nn3c(OCC(F)(F)F)cccc3c2-c2ccncc2)cc1 [GW514784]	35
N#Cc1ccc(-c2cc(-c3c[nH]nc3-c3ccccn3)ccn2)cc1 [GW693028]	0
COc1cc2ncn(-c3cc(OCc4sccc4Cl)c(C(N)=O)s3)c2cc1OC [GSK448459]	15
NS(=O)(=O)CCc1cccc(Nc2nccc(-c3c(-c4cccc(NC(=O)c5c(F)cccc5F)c4)nn4ccccc34)n2)c1 [GSK336735]	99.3
O=C(Nc1n[nH]c2cc(-c3cccc(F)c3)ccc12)C1CC1 [SB-735464]	0
